Holding throughout (assay): DAPPL (digital affinity profiling via proximity ligation, sequencing); 10 mM Tris-HCl pH 7.5, 50 mM NaCl, 1 mM DTT, 4% glycerol, room temperature, 30 min; GST-TFs on glutathione beads, 16-mer random dsDNA library, 0.1% formaldehyde crosslink after washing; high values mean tight binding
The target of assay [1] is T1, FLI1 (Homo sapiens, UniProt Q01543 1-452).
T1 sequence: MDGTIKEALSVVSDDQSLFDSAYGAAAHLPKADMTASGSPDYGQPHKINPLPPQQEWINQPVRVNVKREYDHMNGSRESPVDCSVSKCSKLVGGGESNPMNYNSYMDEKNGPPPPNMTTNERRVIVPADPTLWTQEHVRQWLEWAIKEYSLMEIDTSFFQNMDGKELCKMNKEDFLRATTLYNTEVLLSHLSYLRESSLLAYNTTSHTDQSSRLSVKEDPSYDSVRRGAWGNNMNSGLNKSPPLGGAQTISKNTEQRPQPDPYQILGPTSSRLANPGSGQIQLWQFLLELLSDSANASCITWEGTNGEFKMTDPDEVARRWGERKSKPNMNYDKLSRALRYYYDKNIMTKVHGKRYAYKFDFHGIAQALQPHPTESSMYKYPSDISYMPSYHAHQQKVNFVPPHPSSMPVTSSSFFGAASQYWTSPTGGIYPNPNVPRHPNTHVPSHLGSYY
Particulars: protein: recombinant; tags: N-terminal GST; dsDNA, one strand shown. The procedure, abridged: (§1)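 Pools were built from human transcription factors expressed in yeast as GST fusions, captured on glutathione beads and DNA-barcoded, along with a tag-only sample. Incubation with 200 nmole of a 16-mer random double-stranded DNA library lasted 30 min at room temperature in Tris/NaCl/DTT/glycerol buffer, and was followed by washing, 0.1% formaldehyde crosslinking, proximity ligation, PCR amplification and Illumina NextSeq500 sequencing. Binding signal is the quotient of each hexamer's read frequency for a factor and its frequency for the tag-only sample.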

The target in assay [2] is T2, ELK1 (Homo sapiens, UniProt P19419 1-428).
T2 sequence: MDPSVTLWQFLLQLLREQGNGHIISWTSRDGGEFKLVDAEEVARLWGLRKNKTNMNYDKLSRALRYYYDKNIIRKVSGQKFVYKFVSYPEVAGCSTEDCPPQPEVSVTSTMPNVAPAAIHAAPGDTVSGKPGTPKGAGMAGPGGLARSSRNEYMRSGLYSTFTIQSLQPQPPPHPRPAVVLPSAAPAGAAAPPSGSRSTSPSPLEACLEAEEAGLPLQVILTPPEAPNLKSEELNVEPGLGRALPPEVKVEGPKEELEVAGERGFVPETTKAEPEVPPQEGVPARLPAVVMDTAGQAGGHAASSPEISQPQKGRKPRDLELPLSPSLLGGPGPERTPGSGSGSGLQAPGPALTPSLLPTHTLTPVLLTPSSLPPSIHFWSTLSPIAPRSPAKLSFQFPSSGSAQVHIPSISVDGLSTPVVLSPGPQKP
Particulars: protein: recombinant; tags: N-terminal GST; dsDNA, one strand shown. The procedure, abridged: as §1

Assay [3] addresses T3, GABPA (Homo sapiens, UniProt Q06546 1-454).
T3 sequence: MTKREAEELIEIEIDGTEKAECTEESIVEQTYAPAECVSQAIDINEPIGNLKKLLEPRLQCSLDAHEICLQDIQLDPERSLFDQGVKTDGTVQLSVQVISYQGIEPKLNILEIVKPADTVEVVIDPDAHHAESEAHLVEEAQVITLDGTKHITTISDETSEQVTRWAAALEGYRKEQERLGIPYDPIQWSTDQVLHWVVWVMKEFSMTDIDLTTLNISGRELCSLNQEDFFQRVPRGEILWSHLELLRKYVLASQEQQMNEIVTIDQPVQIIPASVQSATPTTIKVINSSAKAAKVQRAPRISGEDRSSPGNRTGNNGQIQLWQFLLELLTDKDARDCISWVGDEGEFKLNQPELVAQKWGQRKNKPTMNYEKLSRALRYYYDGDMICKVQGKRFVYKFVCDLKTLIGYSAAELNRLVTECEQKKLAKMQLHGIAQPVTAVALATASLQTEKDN
Conditions: protein: recombinant; tags: N-terminal GST; dsDNA, one strand shown. The method in brief: as §1

In assay [4] the target is T4, ERG (Homo sapiens, UniProt P11308 1-479).
T4 sequence: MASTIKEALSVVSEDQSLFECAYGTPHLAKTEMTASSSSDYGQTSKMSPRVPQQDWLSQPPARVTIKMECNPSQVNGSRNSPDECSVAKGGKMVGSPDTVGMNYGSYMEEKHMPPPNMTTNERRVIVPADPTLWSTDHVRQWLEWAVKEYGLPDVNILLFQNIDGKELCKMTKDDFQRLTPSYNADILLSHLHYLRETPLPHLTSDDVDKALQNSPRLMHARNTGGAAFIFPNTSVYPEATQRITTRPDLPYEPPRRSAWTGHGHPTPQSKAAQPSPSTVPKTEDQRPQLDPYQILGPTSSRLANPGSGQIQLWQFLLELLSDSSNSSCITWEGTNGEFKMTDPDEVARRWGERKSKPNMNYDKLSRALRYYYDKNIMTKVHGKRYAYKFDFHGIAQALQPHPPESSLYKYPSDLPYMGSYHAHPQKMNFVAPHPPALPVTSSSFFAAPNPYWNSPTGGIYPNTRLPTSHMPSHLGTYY
Particulars: protein: recombinant; tags: N-terminal GST; dsDNA, one strand shown. The procedure, abridged:
as §1

Assay [5] deals with ELF1 (Homo sapiens, UniProt P32519 1-619). Particulars: protein: recombinant; tags: N-terminal GST; dsDNA, one strand shown. The method in brief:
as §1

For assay [6], the target named is T5, EHF (Homo sapiens, UniProt Q9NZC4 1-300).
T5 sequence: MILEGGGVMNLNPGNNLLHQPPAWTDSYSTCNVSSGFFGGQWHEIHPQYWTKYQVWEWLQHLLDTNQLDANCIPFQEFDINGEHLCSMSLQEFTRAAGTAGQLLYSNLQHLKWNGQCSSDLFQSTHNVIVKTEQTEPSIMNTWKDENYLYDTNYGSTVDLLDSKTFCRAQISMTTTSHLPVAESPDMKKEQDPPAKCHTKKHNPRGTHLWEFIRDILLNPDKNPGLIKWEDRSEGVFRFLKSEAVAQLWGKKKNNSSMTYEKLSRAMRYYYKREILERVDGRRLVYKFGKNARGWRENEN
Particulars: protein: recombinant; tags: N-terminal GST; dsDNA, one strand shown. The method in brief: as §1

Assay [7] concerns the target SPI1 (Homo sapiens, UniProt P17947 1-270). Particulars: protein: recombinant; tags: N-terminal GST; dsDNA, one strand shown. The procedure, abridged: as §1
For assay [8], the target named is SPIB (Homo sapiens, UniProt Q01892 1-262). Conditions: protein: recombinant; tags: N-terminal GST; dsDNA, one strand shown. The method in brief: as §1
Sequence of SPIB (Q01892 whole entry): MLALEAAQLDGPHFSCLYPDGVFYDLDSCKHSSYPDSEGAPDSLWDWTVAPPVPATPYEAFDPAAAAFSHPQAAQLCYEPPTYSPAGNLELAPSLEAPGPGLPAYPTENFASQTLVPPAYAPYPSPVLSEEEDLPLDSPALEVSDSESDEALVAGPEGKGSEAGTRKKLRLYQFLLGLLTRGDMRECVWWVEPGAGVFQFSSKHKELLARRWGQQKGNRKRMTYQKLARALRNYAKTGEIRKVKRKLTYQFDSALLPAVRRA
For assay [9], the target named is T6, ELK3 (Homo sapiens, UniProt P41970 1-407).
T6 sequence: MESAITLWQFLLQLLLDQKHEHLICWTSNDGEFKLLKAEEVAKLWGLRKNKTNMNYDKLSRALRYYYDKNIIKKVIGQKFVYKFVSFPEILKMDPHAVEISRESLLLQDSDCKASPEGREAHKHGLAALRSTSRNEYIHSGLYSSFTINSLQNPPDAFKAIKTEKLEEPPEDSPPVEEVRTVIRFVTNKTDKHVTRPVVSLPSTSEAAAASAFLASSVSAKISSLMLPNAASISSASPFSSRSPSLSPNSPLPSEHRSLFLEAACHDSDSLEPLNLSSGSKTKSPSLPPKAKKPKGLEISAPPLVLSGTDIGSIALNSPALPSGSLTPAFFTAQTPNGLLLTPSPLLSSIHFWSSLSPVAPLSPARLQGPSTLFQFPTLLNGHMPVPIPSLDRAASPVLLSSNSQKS
Conditions: protein: recombinant; tags: N-terminal GST; dsDNA, one strand shown. The method in brief:
as §1

Assay [10] concerns the target T7, FEV (Homo sapiens, UniProt Q99581 1-238).
T7 sequence: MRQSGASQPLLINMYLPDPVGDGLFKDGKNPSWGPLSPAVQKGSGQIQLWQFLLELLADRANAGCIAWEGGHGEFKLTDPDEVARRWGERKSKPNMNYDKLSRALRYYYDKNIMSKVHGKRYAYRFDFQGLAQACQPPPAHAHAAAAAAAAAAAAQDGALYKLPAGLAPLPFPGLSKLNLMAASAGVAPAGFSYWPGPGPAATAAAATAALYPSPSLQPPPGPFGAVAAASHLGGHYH
Particulars: protein: recombinant; tags: N-terminal GST; dsDNA, one strand shown. The method in brief:
as §1

The target of assay [11] is ETV5 (Homo sapiens, UniProt P41161 1-510). Particulars: protein: recombinant; tags: N-terminal GST; dsDNA, one strand shown. The method in brief:
as §1

Assay [12] deals with HSF1 (Homo sapiens, UniProt Q00613 1-529). Conditions: protein: recombinant; tags: N-terminal GST; chain copies: 3; dsDNA, one strand shown. The procedure, abridged:
as §1

The target of assay [13] is T8, SPIC (Homo sapiens, UniProt Q8N5J4 1-248).
T8 sequence: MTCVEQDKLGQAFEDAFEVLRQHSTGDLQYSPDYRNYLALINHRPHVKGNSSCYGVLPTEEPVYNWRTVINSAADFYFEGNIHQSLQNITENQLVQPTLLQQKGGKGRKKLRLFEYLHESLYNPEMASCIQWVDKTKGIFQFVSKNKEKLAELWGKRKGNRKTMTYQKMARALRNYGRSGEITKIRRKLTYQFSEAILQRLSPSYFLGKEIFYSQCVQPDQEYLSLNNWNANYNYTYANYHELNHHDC
Conditions: protein: recombinant; tags: N-terminal GST; dsDNA, one strand shown. The method in brief:
as §1

Assay [14] addresses ELF4 (Homo sapiens, UniProt Q99607 1-663). Particulars: protein: recombinant; tags: N-terminal GST; dsDNA, one strand shown. The method in brief:
as §1

The target in assay [15] is T9, ELK4 (Homo sapiens, UniProt P28324-2 1-405).
T9 sequence: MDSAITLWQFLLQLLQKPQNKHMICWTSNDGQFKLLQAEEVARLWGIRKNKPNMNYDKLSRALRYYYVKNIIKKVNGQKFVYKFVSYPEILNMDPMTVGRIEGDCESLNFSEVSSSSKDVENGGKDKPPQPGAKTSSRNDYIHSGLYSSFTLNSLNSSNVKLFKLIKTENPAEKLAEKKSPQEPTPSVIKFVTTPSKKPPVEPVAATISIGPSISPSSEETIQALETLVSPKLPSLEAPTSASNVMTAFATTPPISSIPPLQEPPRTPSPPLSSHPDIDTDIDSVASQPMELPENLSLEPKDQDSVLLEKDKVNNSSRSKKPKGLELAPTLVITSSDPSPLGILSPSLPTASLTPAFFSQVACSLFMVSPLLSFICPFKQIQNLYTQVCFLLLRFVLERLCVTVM
Particulars: protein: recombinant; tags: N-terminal GST; dsDNA, one strand shown. The procedure, abridged: as §1

Assay [16] deals with T10, ETV2 (Homo sapiens, UniProt O00321 1-342).
T10 sequence: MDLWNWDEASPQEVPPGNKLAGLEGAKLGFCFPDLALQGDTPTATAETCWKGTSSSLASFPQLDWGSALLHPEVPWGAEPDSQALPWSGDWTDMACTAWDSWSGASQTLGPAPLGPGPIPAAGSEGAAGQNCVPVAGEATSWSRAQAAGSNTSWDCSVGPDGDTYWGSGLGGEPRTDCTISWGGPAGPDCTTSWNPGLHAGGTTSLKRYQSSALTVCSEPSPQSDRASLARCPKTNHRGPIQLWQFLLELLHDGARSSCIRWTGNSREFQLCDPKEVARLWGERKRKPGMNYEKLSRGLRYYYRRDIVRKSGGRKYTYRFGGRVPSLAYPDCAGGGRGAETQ
Conditions: protein: recombinant; tags: N-terminal GST; dsDNA, one strand shown. The procedure, abridged:
as §1

Assay [17] has as its target T11, ELF3 (Homo sapiens, UniProt P78545 1-371).
T11 sequence: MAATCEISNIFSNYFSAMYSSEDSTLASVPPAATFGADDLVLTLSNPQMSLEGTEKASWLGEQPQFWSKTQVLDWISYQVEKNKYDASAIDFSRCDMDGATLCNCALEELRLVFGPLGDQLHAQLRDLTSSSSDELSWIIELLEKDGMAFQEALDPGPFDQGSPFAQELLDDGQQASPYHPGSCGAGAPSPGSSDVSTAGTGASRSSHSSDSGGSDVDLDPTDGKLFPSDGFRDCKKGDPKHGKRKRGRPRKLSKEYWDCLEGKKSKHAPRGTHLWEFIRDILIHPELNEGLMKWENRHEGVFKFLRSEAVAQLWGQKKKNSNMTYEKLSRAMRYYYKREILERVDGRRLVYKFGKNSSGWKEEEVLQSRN
Particulars: protein: recombinant; tags: N-terminal GST; dsDNA, one strand shown. The procedure, abridged:
as §1

For assay [18], the target named is CRX (Homo sapiens, UniProt O43186 1-299). Conditions: protein: recombinant; tags: N-terminal GST; dsDNA, one strand shown. The method in brief:
as §1

Assay [19] addresses ETV1 (Homo sapiens, UniProt P50549 1-477). Particulars: protein: recombinant; tags: N-terminal GST; dsDNA, one strand shown. The procedure, abridged:
as §1

Sequence of ETV5 (P41161 whole entry): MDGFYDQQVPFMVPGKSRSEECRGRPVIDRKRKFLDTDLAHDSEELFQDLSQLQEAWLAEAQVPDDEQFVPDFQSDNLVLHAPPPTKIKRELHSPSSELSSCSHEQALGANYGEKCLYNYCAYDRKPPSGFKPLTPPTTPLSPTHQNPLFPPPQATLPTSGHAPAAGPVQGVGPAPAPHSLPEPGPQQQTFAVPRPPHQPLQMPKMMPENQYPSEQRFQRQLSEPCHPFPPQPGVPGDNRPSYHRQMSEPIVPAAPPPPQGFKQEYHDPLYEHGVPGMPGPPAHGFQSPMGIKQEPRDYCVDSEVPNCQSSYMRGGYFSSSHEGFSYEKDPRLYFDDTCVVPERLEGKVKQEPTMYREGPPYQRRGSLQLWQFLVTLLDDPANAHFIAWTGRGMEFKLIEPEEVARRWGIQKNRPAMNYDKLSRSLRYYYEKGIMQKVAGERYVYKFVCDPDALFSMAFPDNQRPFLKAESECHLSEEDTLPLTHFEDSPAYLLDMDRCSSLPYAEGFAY
Sequence of ELF1 (P32519 whole entry): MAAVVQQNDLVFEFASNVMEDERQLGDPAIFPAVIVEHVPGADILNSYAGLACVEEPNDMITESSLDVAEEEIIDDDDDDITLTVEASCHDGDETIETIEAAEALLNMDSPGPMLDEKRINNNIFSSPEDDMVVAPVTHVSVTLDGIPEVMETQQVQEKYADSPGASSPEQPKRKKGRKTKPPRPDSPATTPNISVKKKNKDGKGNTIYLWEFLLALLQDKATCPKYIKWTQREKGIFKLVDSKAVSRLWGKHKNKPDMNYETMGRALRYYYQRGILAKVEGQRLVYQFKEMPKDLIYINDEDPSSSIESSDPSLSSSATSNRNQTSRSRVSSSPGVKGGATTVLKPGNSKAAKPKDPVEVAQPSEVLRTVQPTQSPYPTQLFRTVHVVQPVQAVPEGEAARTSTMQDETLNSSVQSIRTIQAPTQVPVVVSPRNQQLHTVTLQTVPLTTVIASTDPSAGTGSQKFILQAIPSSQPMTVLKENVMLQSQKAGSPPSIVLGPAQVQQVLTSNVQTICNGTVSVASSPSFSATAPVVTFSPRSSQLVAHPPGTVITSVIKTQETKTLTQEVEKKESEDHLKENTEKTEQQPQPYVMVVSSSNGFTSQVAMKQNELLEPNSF
Sequence of ETV1 (P50549 whole entry): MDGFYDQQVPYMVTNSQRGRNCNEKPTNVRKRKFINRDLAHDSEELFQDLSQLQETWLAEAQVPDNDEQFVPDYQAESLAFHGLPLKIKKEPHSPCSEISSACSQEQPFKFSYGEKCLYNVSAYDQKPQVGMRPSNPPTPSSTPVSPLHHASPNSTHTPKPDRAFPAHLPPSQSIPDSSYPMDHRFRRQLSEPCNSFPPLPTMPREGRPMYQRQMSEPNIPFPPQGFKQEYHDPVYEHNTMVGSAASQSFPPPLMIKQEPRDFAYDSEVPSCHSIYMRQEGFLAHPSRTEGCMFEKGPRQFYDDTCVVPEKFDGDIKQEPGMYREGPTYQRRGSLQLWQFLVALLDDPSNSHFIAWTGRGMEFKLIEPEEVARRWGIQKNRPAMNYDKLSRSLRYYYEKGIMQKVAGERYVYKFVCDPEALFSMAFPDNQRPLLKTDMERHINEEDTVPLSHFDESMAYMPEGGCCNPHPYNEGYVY
Sequence of HSF1 (Q00613 whole entry): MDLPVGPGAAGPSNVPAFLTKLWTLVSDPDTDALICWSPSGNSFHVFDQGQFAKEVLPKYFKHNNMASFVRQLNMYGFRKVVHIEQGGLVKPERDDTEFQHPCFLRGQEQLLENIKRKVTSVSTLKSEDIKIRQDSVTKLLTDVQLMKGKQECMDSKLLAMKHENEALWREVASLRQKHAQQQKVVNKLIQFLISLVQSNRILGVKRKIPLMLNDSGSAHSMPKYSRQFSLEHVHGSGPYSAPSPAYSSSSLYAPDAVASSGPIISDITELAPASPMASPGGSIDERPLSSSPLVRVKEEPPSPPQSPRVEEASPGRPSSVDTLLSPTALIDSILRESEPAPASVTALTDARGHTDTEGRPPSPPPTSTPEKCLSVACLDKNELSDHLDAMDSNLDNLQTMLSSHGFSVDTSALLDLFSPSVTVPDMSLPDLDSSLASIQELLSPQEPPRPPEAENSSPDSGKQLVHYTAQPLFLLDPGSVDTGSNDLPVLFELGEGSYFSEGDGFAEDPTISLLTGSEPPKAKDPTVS
Sequence of ELF4 (Q99607 whole entry): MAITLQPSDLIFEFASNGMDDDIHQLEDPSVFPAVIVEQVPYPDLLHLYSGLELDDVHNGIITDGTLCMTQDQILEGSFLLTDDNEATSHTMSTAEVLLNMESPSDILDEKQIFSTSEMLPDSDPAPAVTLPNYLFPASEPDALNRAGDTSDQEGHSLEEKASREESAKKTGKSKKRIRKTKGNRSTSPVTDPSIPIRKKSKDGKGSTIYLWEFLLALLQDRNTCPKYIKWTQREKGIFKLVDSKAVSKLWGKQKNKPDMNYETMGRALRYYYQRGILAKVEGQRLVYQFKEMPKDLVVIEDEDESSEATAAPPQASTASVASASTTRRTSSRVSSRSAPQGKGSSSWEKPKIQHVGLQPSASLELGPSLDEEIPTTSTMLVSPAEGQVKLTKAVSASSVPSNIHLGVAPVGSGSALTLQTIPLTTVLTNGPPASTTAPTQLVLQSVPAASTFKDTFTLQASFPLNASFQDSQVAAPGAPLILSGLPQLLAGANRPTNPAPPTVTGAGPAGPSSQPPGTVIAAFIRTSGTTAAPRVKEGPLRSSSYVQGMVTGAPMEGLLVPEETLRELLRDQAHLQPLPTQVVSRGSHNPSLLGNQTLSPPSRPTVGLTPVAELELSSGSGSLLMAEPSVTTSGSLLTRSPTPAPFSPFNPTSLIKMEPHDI
Sequence of CRX (O43186 whole entry): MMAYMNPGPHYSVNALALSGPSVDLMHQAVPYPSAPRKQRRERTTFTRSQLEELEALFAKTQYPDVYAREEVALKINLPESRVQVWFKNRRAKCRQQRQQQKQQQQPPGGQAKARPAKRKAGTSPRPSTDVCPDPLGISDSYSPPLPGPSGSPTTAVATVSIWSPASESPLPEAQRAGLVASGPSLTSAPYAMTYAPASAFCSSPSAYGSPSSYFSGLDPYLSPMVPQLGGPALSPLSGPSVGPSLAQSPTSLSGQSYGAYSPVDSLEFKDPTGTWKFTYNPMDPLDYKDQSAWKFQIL

As to CTAAGC, the binding signal was 1.09 fold enrichment (6-mer frequency, TF over GST control) in assay [1]; 1.06 fold enrichment (6-mer frequency, TF over GST control) in assay [2]; 1.08 fold enrichment (6-mer frequency, TF over GST control) in [3]; 1.11 fold enrichment (6-mer frequency, TF over GST control) in assay [4]; 1.15 fold enrichment (6-mer frequency, TF over GST control) in assay [5]; 1.14 fold enrichment (6-mer frequency, TF over GST control) in assay [6]. Also, the binding signal is 1.03 fold enrichment (6-mer frequency, TF over GST control) in [7]; 1.16 fold enrichment (6-mer frequency, TF over GST control) in [8]; 1.03 fold enrichment (6-mer frequency, TF over GST control) in assay [9]; 1.05 fold enrichment (6-mer frequency, TF over GST control) in assay [10]; 1.05 fold enrichment (6-mer frequency, TF over GST control) in assay [11]; 1.56 fold enrichment (6-mer frequency, TF over GST control) in [12]. In addition, the binding signal is 1.08 fold enrichment (6-mer frequency, TF over GST control) in assay [13]; 1.09 fold enrichment (6-mer frequency, TF over GST control) in assay [14]; 1.16 fold enrichment (6-mer frequency, TF over GST control) in assay [15]; 1.17 fold enrichment (6-mer frequency, TF over GST control) in [16]; 1.12 fold enrichment (6-mer frequency, TF over GST control) in assay [17]; 2.45 fold enrichment (6-mer frequency, TF over GST control) in [18]. In assay [19], the binding signal was 1.06 fold enrichment (6-mer frequency, TF over GST control).
